PLC-beta3 inh: inhibitors of human phospholipase C beta3. Q01970. Purified PLC-beta3, fluorogenic substrate, fluorescence. inhibition, % at 12.2 µM. 370,000 tested, 0.18% active; in the data active means inhibition above about 11%
HIF act: HIF pathway transcriptional activation; U2OS HRE-luciferase reporter, luminescence; normalized: DMSO 0%, desferrioxamine 100%; activation, % at 7.5 µM (by protocol); 300,000 tested, 0.32% active; AID 1910;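 active means mean activation of at least 10% of the iron chelator positive control signal, with at least half of replicates also reaching 10%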
PLC-gamma1 inh: inhibitors of human phospholipase C gamma1. P19174. purified PLC-gamma1, fluorogenic substrate, fluorescence. inhibition, % at 12.2 µM. 370,000 tested, 0.84% active. AID 720700; in the data active means inhibition above about 9.5%
HGIII-sPLA2 inh: Blocks human group III sPLA2 activity; 370,000 tested, 0.56% active; QFRET BODIPY PC-A2 liposome hydrolysis, fluorescence; Q9NZ20; inhibition, % at 12.2 µM;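 active means inhibition above mean plus 3 SD of compounds lying within the high and low control bounds, cut at about 19% in these data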
Target sequence (Q9NZ20 whole entry, looked up): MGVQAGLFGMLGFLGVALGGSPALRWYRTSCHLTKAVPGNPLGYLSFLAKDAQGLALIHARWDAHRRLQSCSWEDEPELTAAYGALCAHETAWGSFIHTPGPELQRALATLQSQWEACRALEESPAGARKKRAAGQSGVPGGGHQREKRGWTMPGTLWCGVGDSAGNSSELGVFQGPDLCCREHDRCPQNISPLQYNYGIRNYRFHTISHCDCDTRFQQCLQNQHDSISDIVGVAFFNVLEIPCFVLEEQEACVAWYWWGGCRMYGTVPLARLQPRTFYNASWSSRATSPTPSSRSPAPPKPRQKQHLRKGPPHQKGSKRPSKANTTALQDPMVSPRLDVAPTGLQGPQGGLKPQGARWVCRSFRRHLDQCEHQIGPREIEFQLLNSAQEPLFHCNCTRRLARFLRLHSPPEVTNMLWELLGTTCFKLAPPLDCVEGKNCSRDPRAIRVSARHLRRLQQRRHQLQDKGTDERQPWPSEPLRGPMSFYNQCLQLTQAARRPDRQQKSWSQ
AHR act: activators of human aryl hydrocarbon receptor. AHR-responsive luciferase reporter cells, luminescence. AID 2796. 320,000 tested, 2.5% active. P35869. activation, % at 5 µM; in the data active means activation above about 47%
Yeast superoxide: yeast age-related superoxide inhibition as caloric restriction mimetic | S. cerevisiae aged cells, superoxide DHE fluorescence; active compounds read low | superoxide response (% of plate mean), % at 10 µM | 330,000 tested, 0.18% active | AID 2690;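 active means superoxide response under a set limit, about three screen SD below normal, cut at about 65% in these data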;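 further: yeast aged for seven days with compound at 30 °C before DHE staining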
Superoxide pick: yeast aging superoxide inhibition, cherry pick confirmation; shares compounds with Yeast superoxide; S. cerevisiae aging, superoxide DHE fluorescence; active compounds read low; superoxide response (% of plate), % at 10 µM; 850 tested, 1% active;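 active means superoxide signal below 65% of the plate average of sample wells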;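 further: cells aged with compound for 7 days at 30 degrees C before staining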
DHE fluor count: counter-screen for compounds affecting DHE oxidation and fluorescence in yeast; shares compounds with Yeast superoxide; S. cerevisiae BY4741, flow cytometry; active compounds read low; fluorescence response, % at 10 µM; 850 tested, under 10 active;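 active means fluorescence response below 15%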;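 further: lower means stronger quenching of DHE signal or ROS scavenging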
Large screens that a line does not name were inactive (follow-up assays come after a bar, where shown). This is a sample that favours compounds with a hit; in the whole collection about 3.9% have one here.

CCCCNC(=O)C[C@H]1C[C@@]2(C(=O)OC)C(=C[C@H](C3CCCC3)O[C@@H]2C)N(Cc2cccc3ccccc23)C1=O	none (no result: HIF act, AHR act, Yeast superoxide)
CCOc1ccc(N(CC(=O)Nc2ccccc2)S(C)(=O)=O)cc1	none
COC(=O)CCCC1=CC2=CC(=O)C(C)(OC(=O)c3cccs3)C(=O)C2=CN1Cc1ccccc1 (stereo not given)	none
COc1ccc(C(C(=O)N(C)C2CCCC2)N(Cc2ccc(F)cc2)C(=O)c2csc(N3CCOCC3)n2)cc1OC (stereo not given)	none (no result: HIF act, AHR act, Yeast superoxide)
Cc1ccc(-c2nc3ccccc3c(=O)n2O)cc1	Yeast superoxide 59 | Superoxide pick inactive | DHE fluor count inactive
CSCCC(N=C1NS(=O)(=O)c2ccccc21)C(=O)NCCc1ccccc1 (stereo not given)	none
C[C@H]1[C@@H](N)CC[C@@]23CCCN2C(=O)CCC[C@@H]13	none (no result: HIF act, AHR act, Yeast superoxide)
O=C(CSc1nnc(-c2ccc(O)cc2)n1Cc1ccco1)N1CCc2ccccc2C1	Yeast superoxide 60 | Superoxide pick inactive | DHE fluor count inactive
CSc1ncc(Cl)c(C(=O)Nc2cccc(Cl)c2)n1	AHR act 55 | Superoxide pick inactive | DHE fluor count inactive
Cc1ccc(C(=O)C(C)OC(=O)c2ccccc2[N+](=O)[O-])cc1 (stereo not given)	none
Cc1ccc(S(=O)(=O)Nc2c(C)cc(C)nc2Cl)cc1	Yeast superoxide 50 | Superoxide pick inactive | DHE fluor count inactive
O=C(CN1CCN(CC(=O)Nc2ccccc2Cl)CC1)Nc1ccc(F)c(F)c1	Yeast superoxide 44 | Superoxide pick inactive | DHE fluor count inactive
CC(=O)Oc1ccc(-c2csc(Nc3ccccn3)n2)cc1	none (no result: HIF act, AHR act, Yeast superoxide)
COC(=O)c1cccc(NC2CC(=O)N(c3ccc(OC)c(OC)c3)C2=O)c1 (stereo not given)	Yeast superoxide 62 | Superoxide pick inactive | DHE fluor count inactive
COCc1nnc(NC(=O)c2ccc(S(=O)(=O)N3CCCc4ccccc43)cc2)o1	none | Superoxide pick inactive | DHE fluor count inactive
O=C(CCS(=O)(=O)c1ccc(Cl)cc1)Nc1ccc(F)cc1	none
C(=N\Nc1nc2ccccc2s1)/c1ccccn1	none
CC1=C/C(=N\NC(=S)Nc2cccnc2)CC(C)(C)C1	none (no result: AHR act, Yeast superoxide)
COc1ccc(/C=C2\SC(=S)N(CCCC(=O)Nc3ccc(C(=O)O)cc3)C2=O)cc1OC	Yeast superoxide 63 | Superoxide pick inactive | DHE fluor count inactive
COC(=O)[C@]1(CNC(=O)NCCc2ccc(OC)c(OC)c2)CC(=O)N(C)[C@@H]1c1ccccc1	none (no result: HIF act, AHR act, Yeast superoxide)
O=Nc1ccc(Br)cn1	none (no result: HIF act, AHR act, Yeast superoxide)
O=C(O)c1c(N2CCCCC2)ccc([N+](=O)[O-])c1N1CCCCC1	Yeast superoxide 53 | Superoxide pick inactive | DHE fluor count inactive
CCCCNC(=S)NNC(=O)c1cccnc1	none
O=C(/C(=C/c1ccc(Cl)cc1)c1nc2ccccc2[nH]1)c1ccccc1	none
CC(=O)C1=C(O)C(=O)N(CCc2ccccc2)C1c1ccccc1[N+](=O)[O-] (stereo not given)	AHR act 49, Yeast superoxide 59 | Superoxide pick inactive | DHE fluor count inactive
COc1ccc(NC(=O)c2cc(-c3ccccn3)nc3ccccc23)c(OC)c1	none (no result: HIF act)
COc1ccc(OC)c(S(=O)(=O)N2CCN3CCCC3C2)c1 (stereo not given)	none
CCn1c(=O)c2c(O)cc(=O)oc2c2ccccc21	Yeast superoxide 48 | Superoxide pick inactive | DHE fluor count inactive
COc1ccc(C2Nc3ccccc3C(=O)N2Cc2ccco2)cc1COc1ccccc1C (stereo not given)	none (no result: HIF act, AHR act, Yeast superoxide)
Cc1ccc(S(=O)(=O)NN=Cc2ccccc2Cl)cc1	none (no result: HIF act, AHR act, Yeast superoxide)
COc1cc(NC(=O)CSc2nnc3n2C(C)(C)Cc2ccccc2-3)cc(OC)c1	Yeast superoxide 65 | Superoxide pick inactive | DHE fluor count inactive
CSc1ncc(Cl)c(C(=O)Nc2cccc(C)c2)n1	AHR act 62 (no result: HIF act) | Superoxide pick inactive | DHE fluor count inactive
CCOC(=O)c1cnc2c(F)ccc(F)c2c1Sc1ccccc1	Yeast superoxide 62 | Superoxide pick inactive | DHE fluor count inactive
